The values below come from PubChem BioAssay.

Assay [1] in a line: rapamycin-like changes in RPL19A-GFP expression – cell-based, S. cerevisiae, multiplex flow cytometry, primary screen (AID 1862).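 Further: lower values mimic rapamycin by blocking the RPL19A rise seen in DMSO cells.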 To be noted: S. cerevisiae RPL19A-GFP strain, flow cytometry fluorescence, 3 h; at 10 µM; stronger effect = lower value. A general note: In flow cytometry, cells or beads pass a laser one at a time.
The nature of assay [2]: TOR pathway GLN3 branch reporter MEP2-GFP changes – S. cerevisiae, multiplex flow cytometry, primary screen (AID 1867;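 active means GFP response, as percent of the DMSO control, above the screen-wide mean plus 3 SD, about 139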;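 further: median GFP channel fluorescence of barcode-gated MEP2-GFP cells measured by flow cytometry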). To be noted: S. cerevisiae MEP2-GFP strain, 3 h, at 10 µM, stronger effect = higher value, 100% means same as DMSO wells.
A short description of assay [3]: TOR pathway RTG branch CIT2 reporter changes – S. cerevisiae, GFP fusion, multiplex flow cytometry, primary screen (AID 1870;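 active means percent response above a set limit, the screen-wide mean plus 3 SD, cut at about 130% in these data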;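 further: barcoded CIT2-GFP strain pooled with four other GFP strains with rapamycin as positive control; median GFP fluorescence per well over plate mean of DMSO wells so 100% = DMSO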). To be noted: S. cerevisiae CIT2-GFP expression, 3 h, at 10 µM, stronger effect = higher value.
Assay [4] is described as follows: TOR pathway LAP4-GFP level changes – S. cerevisiae, multiplex flow cytometry, primary screen (AID 1873;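 active means GFP signal, as percent of the solvent control, above the screen mean plus 3 SD, about 149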). The note with it: S. cerevisiae LAP4-GFP expression, 3 h, at 10 µM, stronger effect = higher value.
A short description of assay [5]: yeast AGP1-GFP level changes, GLN3 branch – cell-based, multiplex flow cytometry, S. cerevisiae, primary screen (AID 1887;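 active means GFP signal above the screen-wide mean plus 3 SD, that is over about 124.5% of the solvent control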;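 further: AGP1-GFP fusion strain of S. cerevisiae within a five-strain barcoded multiplex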). The note with it: 3 h, at 10 µM, stronger effect = higher value.
The nature of assay [6]: reduced mouse 2C T cell binding to pMHC/ICAM-1 vesicles – MLPCN validation set, flow cytometry, LFA-1/ICAM-1 modulator project, pilot screen (AID 2523;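 active means response below a set limit, under 55% cells CD8-positive and vesicle-bound, and CD8 cells' 90th-percentile brightness under 279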;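 on vesicle binding response: mean PE anti-B7-1 fluorescence of CD8+ cells relative to row control; 100% = QL9-loaded vesicles with DMSO vehicle in the same plate row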). To be noted: 2C mouse CD8+ T cells, at 7 µM, stronger effect = lower value; double positive events: measured here: CD8+/vesicle+ event percentage.
The target in assay [7] is Integrin beta-1 (Homo sapiens) + Integrin alpha-4 (Homo sapiens) (UniProt P13612+P05556). The assay is described as follows: alpha4beta1 integrin LIBS antibody binding reduction – U937 cells, HUTS-21 mAb, flow cytometry, validation set, VLA-4 allosteric modulator project, pilot screen (AID 2674;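 active means inhibition above 50%, about 3 SD of the validation set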;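 further: antibody binding induced by the VLA-4 ligand LDV present at three times its Kd; 0% = LDV ligand with antibody and no compound and 100% = antibody without LDV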). To be noted: HUTS-21 LIBS mAb binding, at 6.7 µM, stronger effect = higher value, binding induced by LDV ligand.

A short description of assay [8]: calorie-restriction mimetic ROS inhibitors, yeast – validation compound set, pilot screen (AID 2706;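 active means superoxide response below 65% of plate, a cut near 3 SD across the whole screen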;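 further: yeast exposed to compound for one week at 30 degrees C before staining; 100% = mean of all compound wells on the same plate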). The note with it: S. cerevisiae aging, superoxide DHE fluorescence; at 10 µM; stronger effect = lower value.
For assay [9], the target named is Beta-adrenergic receptor kinase 1 (Homo sapiens) (UniProt P25098). In words: GRK2 binders displacing RNA aptamer, biochemical, validation, human GRK2, bead flow cytometry (AID 488806;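 active means aptamer binding inhibition above 30%, about 3 SD of noise from non-fluorescent compounds; inactive means inhibition at or below 30%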). The note with it: bead-bound GRK2, FAM-aptamer displacement, at 10 µM, stronger effect = higher value.
For assay [10], the target named is Beta-2 adrenergic receptor (Homo sapiens) (UniProt P07550). The assay is described as follows: agonist-induced loss of surface beta2AR – cell-based, FAP fluorogen, flow cytometry, validation set, pilot screen (AID 504459;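 active means percent response above 42, roughly 3 SD of non-fluorescent test compounds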;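 further: agonist-driven loss of surface beta2AR via internalization measured by FAP dye flow cytometry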). To be noted: Am2.2-beta2AR cells, at 10 µM, stronger effect = higher value.
Assay [11] addresses AP-2 complex subunit beta (Homo sapiens) (UniProt P63010). The assay is described as follows: beta-arrestin/AP2 interaction blockers – biochemical, validation set, GST-AP2 beads, flow cytometry, pilot screen (AID 504541;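 active means inhibition above 54%, about 3 SD of non-fluorescent compounds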;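 further: AP2 carries R879A mutation and is captured from E. coli lysate; bead-bound FITC arrestin peptide fluorescence measuring arrestin peptide binding to AP2; 0% = DMSO wells and 100% = excess unlabeled arrestin peptide control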). To be noted: FITC arrestin peptide, at 10 µM, stronger effect = higher value, AP2 beta2 appendage fragment, R879A mutant.
The nature of assay [12]: cytosolic pH regulators acting via V-ATPase – S. cerevisiae, pHLuorin, HTS validation (AID 504600; in the data active means response above about 15%;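 further: plate controls were DMSO for no effect and reference compound for full effect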). To be noted: V-ATPase proton transport, at 10 µM, stronger effect = higher value.
Assay [13] concerns anti-desmoglein-3 scFv antibody binding to human DSG3. The assay is described as follows: blockers of pathogenic pemphigus antibody–desmoglein-3 binding – biochemical, validation compound set, bead-based, flow cytometry, pilot screen (AID 588368;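 active means binding below the plate cutoff, the plate median minus 3 SD, with a reading above zero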;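 further: signal is the median channel fluorescence of bead-bound GFP antibody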). To be noted: Protein G beads, DSG3-Fc, scFv-GFP binding, at 10 µM, stronger effect = lower value.
Assay [14] in a line: Nile Red efflux blockade in pump-expressing yeast – validation compound set, multiplex, phenotypic, pilot screen (AID 588506;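 active means efflux inhibition above 0.42, the validation set average plus 4 SD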;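 further: Nile Red retained in cells so higher fluorescence means more efflux inhibition; 0 = negative control wells and 1 = enniatin B 25 µM full block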). The note with it: S. cerevisiae pump-expressing triplex, Nile Red efflux flow cytometry; at 10 µM; stronger effect = higher value; the pumps come from Candida albicans.
Assay [15] has as its target ATP-binding cassette sub-family B member 6 (Homo sapiens) (UniProt Q9NP58). The assay is described as follows: blockers of ABCB6-driven porphyrin uptake – K562-ABCB6 cells, flow cytometry, validation set, pilot screen (AID 588550;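 active means inhibition above the screen-wide mean plus 3 SD, about 51%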;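 further: 0% = DMSO wells and 100% = benzethonium chloride 70 µM positive control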). To be noted: K562-ABCB6 porphyrin accumulation, 1 h, at 10 µM, stronger effect = higher value.
Assay [16] in a line: AML differentiation inducers, ER-HoxA9 marrow cells – cell-based, GFP/MAC1 double positive, flow cytometry, validation set, primary screen (AID 588685;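 active means differentiation response of at least 50%, scaled between solvent and reference control, from cells with both markers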;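 further: compound exposure lasts four days before antibody staining and flow analysis; 0% = DMSO wells and 100% = 5 µM fulvestrant positive control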). The note with it: stronger effect = higher value, normalized: vehicle 0, fulvestrant 100.

Results filed as inconclusive are left out. Calls of active or inactive are those of the source. Unless noted, no stated cut-off is given here; in the data, active means percent of DMSO control GFP below about 86%; inactive means the rest, inconclusive results apart.

Sequence of Beta-2 adrenergic receptor (Homo sapiens) (P07550 whole entry, looked up): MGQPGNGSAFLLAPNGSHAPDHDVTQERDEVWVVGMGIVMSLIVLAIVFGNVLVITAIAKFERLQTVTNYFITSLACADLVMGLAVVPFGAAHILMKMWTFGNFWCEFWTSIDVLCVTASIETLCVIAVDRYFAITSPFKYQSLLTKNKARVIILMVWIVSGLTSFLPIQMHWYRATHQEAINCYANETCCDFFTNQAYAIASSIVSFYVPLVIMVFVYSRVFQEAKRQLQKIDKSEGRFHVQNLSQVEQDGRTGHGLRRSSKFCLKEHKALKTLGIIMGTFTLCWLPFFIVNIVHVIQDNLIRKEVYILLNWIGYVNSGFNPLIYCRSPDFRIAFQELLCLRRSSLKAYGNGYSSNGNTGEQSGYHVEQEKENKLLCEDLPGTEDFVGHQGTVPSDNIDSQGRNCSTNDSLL
Sequence of Beta-adrenergic receptor kinase 1 (Homo sapiens) (P25098 whole entry, looked up): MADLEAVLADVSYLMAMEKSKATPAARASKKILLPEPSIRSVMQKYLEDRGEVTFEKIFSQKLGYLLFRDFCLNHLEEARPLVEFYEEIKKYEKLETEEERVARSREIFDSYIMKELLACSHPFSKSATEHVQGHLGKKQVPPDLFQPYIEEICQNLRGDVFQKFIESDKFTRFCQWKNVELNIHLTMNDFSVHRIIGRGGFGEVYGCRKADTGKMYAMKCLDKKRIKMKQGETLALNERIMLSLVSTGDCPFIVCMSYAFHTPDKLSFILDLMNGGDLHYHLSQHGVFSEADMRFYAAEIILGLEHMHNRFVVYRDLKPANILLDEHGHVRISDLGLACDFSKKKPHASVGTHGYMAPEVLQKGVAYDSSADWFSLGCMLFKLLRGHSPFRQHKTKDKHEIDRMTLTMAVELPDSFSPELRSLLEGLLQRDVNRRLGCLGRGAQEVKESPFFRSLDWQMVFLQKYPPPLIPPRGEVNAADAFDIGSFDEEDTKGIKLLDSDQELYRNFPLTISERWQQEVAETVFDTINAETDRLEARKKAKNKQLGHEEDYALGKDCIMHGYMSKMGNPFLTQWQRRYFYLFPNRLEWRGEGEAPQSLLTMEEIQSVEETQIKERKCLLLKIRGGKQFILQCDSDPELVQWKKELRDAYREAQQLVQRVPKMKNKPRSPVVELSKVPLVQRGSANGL
Sequence of Integrin beta-1 (Homo sapiens) + Integrin alpha-4 (Homo sapiens) (P05556 whole entry, looked up): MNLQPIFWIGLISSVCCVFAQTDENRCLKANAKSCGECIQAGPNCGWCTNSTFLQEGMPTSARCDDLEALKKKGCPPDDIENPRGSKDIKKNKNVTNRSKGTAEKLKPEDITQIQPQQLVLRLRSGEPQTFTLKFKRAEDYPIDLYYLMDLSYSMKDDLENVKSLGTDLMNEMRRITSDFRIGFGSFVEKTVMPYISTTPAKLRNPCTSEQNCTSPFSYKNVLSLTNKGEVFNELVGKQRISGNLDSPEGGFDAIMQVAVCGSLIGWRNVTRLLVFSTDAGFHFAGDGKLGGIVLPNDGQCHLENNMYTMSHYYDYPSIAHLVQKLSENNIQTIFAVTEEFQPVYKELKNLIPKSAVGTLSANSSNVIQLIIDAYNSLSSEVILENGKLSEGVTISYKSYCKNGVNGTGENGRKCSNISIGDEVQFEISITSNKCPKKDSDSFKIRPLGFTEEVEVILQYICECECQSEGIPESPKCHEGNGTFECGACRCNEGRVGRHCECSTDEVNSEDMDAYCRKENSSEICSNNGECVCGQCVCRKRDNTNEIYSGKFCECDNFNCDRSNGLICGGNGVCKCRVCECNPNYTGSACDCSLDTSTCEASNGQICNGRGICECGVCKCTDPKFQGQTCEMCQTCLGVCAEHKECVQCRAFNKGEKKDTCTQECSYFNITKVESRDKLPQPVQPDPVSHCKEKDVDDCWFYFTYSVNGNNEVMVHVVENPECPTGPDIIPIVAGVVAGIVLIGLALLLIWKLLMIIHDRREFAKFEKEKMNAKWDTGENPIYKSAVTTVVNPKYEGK
Sequence of Integrin beta-1 (Homo sapiens) + Integrin alpha-4 (Homo sapiens) (P13612 whole entry, looked up): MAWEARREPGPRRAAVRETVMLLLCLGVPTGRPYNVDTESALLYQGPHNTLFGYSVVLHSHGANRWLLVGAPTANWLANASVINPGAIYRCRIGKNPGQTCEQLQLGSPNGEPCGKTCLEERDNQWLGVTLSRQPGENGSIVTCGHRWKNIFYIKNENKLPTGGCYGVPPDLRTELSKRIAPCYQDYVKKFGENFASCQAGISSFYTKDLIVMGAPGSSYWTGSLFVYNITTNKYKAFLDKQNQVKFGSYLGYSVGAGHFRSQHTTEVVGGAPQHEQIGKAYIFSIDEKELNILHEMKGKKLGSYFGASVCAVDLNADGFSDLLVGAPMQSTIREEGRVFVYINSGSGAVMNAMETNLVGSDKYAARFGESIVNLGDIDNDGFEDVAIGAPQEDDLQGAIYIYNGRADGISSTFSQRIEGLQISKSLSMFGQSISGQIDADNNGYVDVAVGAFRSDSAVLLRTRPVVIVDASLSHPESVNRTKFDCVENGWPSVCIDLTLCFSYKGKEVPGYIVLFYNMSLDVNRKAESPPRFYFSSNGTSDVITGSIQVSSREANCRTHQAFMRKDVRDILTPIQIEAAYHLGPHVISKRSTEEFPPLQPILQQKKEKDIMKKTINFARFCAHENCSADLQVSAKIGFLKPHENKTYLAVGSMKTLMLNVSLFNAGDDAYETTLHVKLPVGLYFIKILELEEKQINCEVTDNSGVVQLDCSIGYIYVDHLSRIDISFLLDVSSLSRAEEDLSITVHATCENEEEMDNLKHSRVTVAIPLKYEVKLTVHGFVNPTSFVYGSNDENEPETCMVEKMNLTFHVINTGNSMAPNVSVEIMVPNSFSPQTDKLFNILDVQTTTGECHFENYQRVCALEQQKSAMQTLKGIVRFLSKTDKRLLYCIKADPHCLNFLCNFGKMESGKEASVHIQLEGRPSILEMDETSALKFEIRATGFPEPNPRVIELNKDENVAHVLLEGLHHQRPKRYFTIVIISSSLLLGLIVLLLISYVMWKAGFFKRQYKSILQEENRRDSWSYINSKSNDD
Sequence of AP-2 complex subunit beta (Homo sapiens) (P63010 whole entry, looked up, the tested form may be a part, one chain of several): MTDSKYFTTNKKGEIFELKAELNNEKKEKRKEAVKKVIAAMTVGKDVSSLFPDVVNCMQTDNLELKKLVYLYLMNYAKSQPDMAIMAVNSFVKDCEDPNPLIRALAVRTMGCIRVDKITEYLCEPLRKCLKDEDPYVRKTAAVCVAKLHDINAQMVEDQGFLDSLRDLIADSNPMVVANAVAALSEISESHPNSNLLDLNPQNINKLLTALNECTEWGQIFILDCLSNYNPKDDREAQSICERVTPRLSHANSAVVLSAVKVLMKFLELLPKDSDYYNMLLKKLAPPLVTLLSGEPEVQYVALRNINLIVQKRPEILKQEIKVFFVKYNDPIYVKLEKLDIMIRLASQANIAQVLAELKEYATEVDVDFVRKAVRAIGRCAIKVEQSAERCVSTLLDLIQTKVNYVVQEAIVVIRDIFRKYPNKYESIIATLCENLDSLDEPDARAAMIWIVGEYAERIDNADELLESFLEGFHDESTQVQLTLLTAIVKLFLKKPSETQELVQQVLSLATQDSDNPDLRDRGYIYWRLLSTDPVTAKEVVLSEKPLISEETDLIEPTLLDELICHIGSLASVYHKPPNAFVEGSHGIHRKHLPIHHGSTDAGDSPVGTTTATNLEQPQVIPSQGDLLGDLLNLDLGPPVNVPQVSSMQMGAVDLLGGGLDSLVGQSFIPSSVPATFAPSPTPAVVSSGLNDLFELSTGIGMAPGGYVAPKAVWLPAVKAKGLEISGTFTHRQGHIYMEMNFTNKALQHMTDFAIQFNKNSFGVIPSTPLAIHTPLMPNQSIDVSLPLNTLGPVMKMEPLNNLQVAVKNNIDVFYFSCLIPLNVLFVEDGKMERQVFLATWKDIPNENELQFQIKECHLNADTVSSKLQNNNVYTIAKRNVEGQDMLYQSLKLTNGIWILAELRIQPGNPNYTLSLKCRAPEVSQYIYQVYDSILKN
Sequence of ATP-binding cassette sub-family B member 6 (Homo sapiens) (Q9NP58 whole entry, looked up): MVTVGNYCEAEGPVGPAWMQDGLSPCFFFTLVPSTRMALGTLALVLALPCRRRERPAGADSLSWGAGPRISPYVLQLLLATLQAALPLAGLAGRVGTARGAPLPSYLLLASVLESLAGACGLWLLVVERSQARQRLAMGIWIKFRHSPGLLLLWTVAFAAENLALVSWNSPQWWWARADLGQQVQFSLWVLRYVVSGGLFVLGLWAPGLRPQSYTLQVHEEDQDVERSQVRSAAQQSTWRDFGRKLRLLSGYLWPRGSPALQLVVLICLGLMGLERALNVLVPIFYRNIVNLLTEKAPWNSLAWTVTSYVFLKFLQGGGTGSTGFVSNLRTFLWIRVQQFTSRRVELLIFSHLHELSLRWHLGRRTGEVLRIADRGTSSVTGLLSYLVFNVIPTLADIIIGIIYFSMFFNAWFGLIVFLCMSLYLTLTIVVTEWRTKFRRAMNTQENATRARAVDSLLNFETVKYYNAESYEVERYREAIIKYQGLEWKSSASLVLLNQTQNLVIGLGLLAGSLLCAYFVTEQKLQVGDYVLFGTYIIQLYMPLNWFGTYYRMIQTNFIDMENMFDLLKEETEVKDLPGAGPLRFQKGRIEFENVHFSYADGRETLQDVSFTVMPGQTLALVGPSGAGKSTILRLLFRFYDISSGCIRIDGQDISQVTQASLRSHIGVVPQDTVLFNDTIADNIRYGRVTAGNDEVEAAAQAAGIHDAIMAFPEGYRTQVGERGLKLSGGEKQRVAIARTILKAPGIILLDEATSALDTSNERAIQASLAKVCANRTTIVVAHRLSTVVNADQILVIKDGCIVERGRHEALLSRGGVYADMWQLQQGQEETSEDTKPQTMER

What is called inhibition is the relative decrease from the control value, in per cent. `COc1ccc2[nH]c(=O)c(CN(C(=O)c3ccco3)C(C)C)cc2c1`: the percent of DMSO control GFP in assay [1] was 91.7% (inactive). Besides, the GFP response vs DMSO was 148% (active) in assay [2] and 83.6% (inactive) in [4]. Also, the percent response of DMSO control in [3] was 103% (inactive). The GFP response, % of DMSO in assay [5] is 92.6% (inactive). The double positive events in assay [6] stood at 72.1%. In addition, the vesicle binding response in [6] was 221% (inactive). In addition, the inhibition is 4.52% (inactive) in [7], -1.83% (inactive) in assay [11] and 9% (inactive) in [15]. Further, the superoxide response (% of plate) in [8] is 108% (inactive). In [9], the aptamer binding inhibition was 3% (inactive). Further, the response was -2.75% (inactive) in assay [10] and -5.39% (inactive) in assay [12]. In assay [13], the binding (% of control) was 101% (inactive). For the same molecule, in [14], the efflux inhibition (fraction of control) is 0.41 (inactive). Besides, the differentiation response in assay [16] was 0% (inactive).

As for `COC(=O)c1cc(COc2ccc3ccc(=O)oc3c2)c(C)o1`, the percent of DMSO control GFP in assay [1] was 105% (inactive). In addition, the GFP response vs DMSO in assay [2] is 104% (inactive); in [4] it was 109% (inactive). Further, in assay [3], the percent response of DMSO control was 101% (inactive). Moreover, the GFP response, % of DMSO in assay [5] is 92.4% (inactive). For the same molecule, the double positive events in assay [6] is 59.9%. The vesicle binding response in assay [6] is 120% (inactive). Further, the inhibition in [7] was -15.8% (inactive); in [11] it was -2.54% (inactive); in [15] it was 12% (inactive). In [8], the superoxide response (% of plate) is 108% (inactive). Further, the aptamer binding inhibition in assay [9] was 1% (inactive). Also, the values for the response in assay [10] and in assay [12] were 7.33% (inactive) and -7.29% (inactive), respectively. Moreover, the binding (% of control) in assay [13] is 102% (inactive). Also, the efflux inhibition (fraction of control) in assay [14] is 0.29 (inactive). Besides, in assay [16], the differentiation response was -7.5% (inactive).

Consider `COc1ccc2c(c1O)Cc1ccccc1C2=O`, for which, in assay [1], the percent of DMSO control GFP is 94.8% (inactive). Besides, the GFP response vs DMSO was 139% (inactive) in [2] and 84.7% (inactive) in [4]. In addition, the percent response of DMSO control in [3] was 110% (inactive). Besides, the GFP response, % of DMSO in assay [5] is 92.4% (inactive). This molecule also yielded a double positive events in assay [6] of 56.5%. Besides, the vesicle binding response in assay [6] was 220% (inactive). Moreover, the inhibition is -13.9% (inactive) in [7], 46.1% (inactive) in assay [11] and 109% (active) in assay [15]. In addition, in [8], the superoxide response (% of plate) is 117% (inactive). Moreover, the aptamer binding inhibition in assay [9] was 0% (inactive). The response was 0.34% (inactive) in [10] and -2.94% (inactive) in [12]. The binding (% of control) in assay [13] was 104% (inactive). Besides, the efflux inhibition (fraction of control) in assay [14] was -0.06 (inactive). Also, the differentiation response in assay [16] is -0.82% (inactive).

As for `O=C(Nc1ccc(N2CCOCC2)cc1)c1ccc(-c2ccccc2[N+](=O)[O-])o1`, the percent of DMSO control GFP in assay [1] was 102% (inactive). For the same molecule, the GFP response vs DMSO is 102% (inactive) in [2] and 96.5% (inactive) in assay [4]. Further, the percent response of DMSO control in [3] was 106% (inactive). In addition, the GFP response, % of DMSO in assay [5] was 98.8% (inactive). Further, in assay [6], the double positive events was determined as 68.5%. In assay [6], the vesicle binding response was 132% (inactive). Besides, the values for the inhibition in assay [7], in assay [11] and in [15] were 3.98% (inactive), -4.06% (inactive) and 6% (inactive), respectively. Further, the superoxide response (% of plate) in assay [8] was 99.9% (inactive). The aptamer binding inhibition in [9] is 5% (inactive). Besides, the response was 8.71% (inactive) in assay [10] and 1.65% (inactive) in assay [12]. The binding (% of control) in assay [13] was 97.9% (inactive). Further, the efflux inhibition (fraction of control) in [14] is 0.07 (inactive). For the same molecule, the differentiation response in assay [16] was -1.88% (inactive).

Turning to `Cc1cnc(N)c2c(=O)oc3ccccc3c12`, the percent of DMSO control GFP in assay [1] is 99.8% (inactive). For the same molecule, the GFP response vs DMSO in [2] was 100% (inactive); in assay [4], 96.6% (inactive). Moreover, the percent response of DMSO control in assay [3] is 105% (inactive). For the same molecule, the GFP response, % of DMSO in assay [5] is 95.3% (inactive). Moreover, the double positive events in assay [6] turned out to be 61.2%. Further, the vesicle binding response in assay [6] is 275% (inactive). In addition, the inhibition in [7] was -8.75% (inactive); in assay [11] it was -2.59% (inactive); in [15], -2% (inactive). Also, in assay [8], the superoxide response (% of plate) was 98.8% (inactive). Besides, the aptamer binding inhibition in assay [9] was 4% (inactive). Further, the figures for the response in assay [10] and in assay [12] were -6.01% (inactive) and -3.82% (inactive), respectively. In addition, the binding (% of control) in assay [13] was 97.1% (inactive). Moreover, in assay [14], the efflux inhibition (fraction of control) is -0.01 (inactive). Besides, in assay [16], the differentiation response was -6.6% (inactive).
